From PubChem BioAssay AID651965 (National Center for Advancing Translational Sciences (NCATS), 2013)
Out of some 340,000 compounds screened, about 6,400 (1.9%) were called active. About 4% were inconclusive and are not listed. The call rests on the fitted dose curve; in most records, active means well fitted falling curve with a large enough effect; inconclusive means small, poorly fitted or top-dose-only effect; inactive means no such curve, though single readings can be large or run the other way. For the sample, actives were picked, then their nearest neighbours and some compounds at random.

What follows are molecules tested against ATP-dependent Clp protease proteolytic subunit (Bacillus subtilis (strain 168)) (UniProt P80244) (assay: qHTS Assay for Activators of ClpP). Details: purified B. subtilis ClpP, FRET peptide cleavage, 20 min; series mostly up to 57.5 µM; activity change, negative = active: at the top concentration.
Chain of ATP-dependent Clp protease proteolytic subunit (Bacillus subtilis (strain 168)) (P80244 whole entry, looked up): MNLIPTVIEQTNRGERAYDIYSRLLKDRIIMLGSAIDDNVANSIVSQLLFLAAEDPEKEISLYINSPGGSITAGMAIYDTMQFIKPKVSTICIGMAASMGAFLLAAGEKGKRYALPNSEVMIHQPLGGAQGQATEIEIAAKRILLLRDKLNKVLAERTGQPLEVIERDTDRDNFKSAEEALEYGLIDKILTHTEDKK
Method in brief: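 FRET quenching reversal measured ClpP activation: 10 microg/mL B. subtilis ClpP at pH 8 with the FRET-FV decapeptide, read at 430 nm after 320 nm excitation. The 20-min minus 0-min signal was scaled between DMSO/no-enzyme wells and ADEP (5.8 microM final).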
Further: the source files actives as falling curves though it sought activators and does not explain the sign; nearly all actives have a fitted effect of over 65% in size.
Potency means the concentration at half of the fitted maximal effect.

| SMILES | activity change, negative = active | Potency |
| --- | --- | --- |
| CCOc1ccc(NC(=O)N(CC(C)C)CC(C)C)cc1 | 0.546% (inactive) | – |
| CN1OC[C@@H]2CN(S(=O)(=O)c3cccc4ccccc34)[C@H](c3ccc(N4CCCCC4)cc3)C[C@@H]21 | -4.18% (inactive) | – |
| Cc1ccc2nc(-c3ccc(SCC(=O)Nc4cc(C)on4)nc3)[nH]c2c1 | – | 31.6 µM (active) |
| COc1ccc(CCc2nc(-c3cccs3)no2)cc1 | -0.0517% (inactive) | – |
| CCOC(=O)c1cc(=O)c2ccc(OCc3ccccc3)cc2o1 | -0.5% (inactive) | – |
| Cc1ccc(Cn2cc(CN3CC(N4CCN(C)CC4)CS3(=O)=O)nn2)cc1 (configuration not stated) | -0.127% (inactive) | – |
| CNC(=O)/C(=C\C=C\c1ccccc1)NC(=O)c1ccc([N+](=O)[O-])cc1 | -4.83% (inactive) | – |
| CCOC(=O)N1CCC(NC(=O)Cc2cn(C)c3ccccc23)CC1 | -21% (inactive) | – |
| CCCOc1ccc(-c2cccc(NS(=O)(=O)c3ccccc3)c2)nn1 | -0.0705% (inactive) | – |
| COc1ccc(CSc2nnnn2-c2ccc(C(=O)O)cc2)cc1 | 1.38% (inactive) | – |
| CC(=O)Oc1ccc(-c2nc3c(C)cccc3c(=O)o2)cc1 | -2.1% (inactive) | – |
| COc1ccc(C2Nc3ccccc3C(=O)N2Cc2ccccc2)cc1Cn1nnc2ccccc21 (configuration not stated) | – | 35.5 µM (active) |
| CC1(Oc2cccc(F)c2)CCN(Cc2ccccc2OC(F)F)C1 (configuration not stated) | 0.0673% (inactive) | – |
| COc1ccc(CCNC(=O)COc2ccc3c(c2)OCO3)cc1 | -0.812% (inactive) | – |
| Cc1cccc(C)c1NC(=O)CN1CCN(c2ccc(F)cc2)CC1 | -2.54% (inactive) | – |
| O=C(OCc1ccccc1)N1CCC2CC1c1ccc(-c3ccc4c(c3)OCO4)cc12 (configuration not stated) | -29.7% (inactive) | – |
| COCCNC(=S)N1CCC(NC(=O)C23CC4CC(CC(C4)C2)C3)CC1 | – | 28.2 µM (active) |
| CC(=O)Nc1ccc(S(=O)(=O)N2CCN(c3ccccc3)CC2)cc1 | 0.606% (inactive) | – |
| CCc1nc2c(OCCOc3ccccc3)cccn2c1N(C)C(=O)c1ccccc1F | -3.73% (inactive) | – |
| COc1ccc(-c2csc(C(O)c3cccc(Cl)c3)n2)cn1 (configuration not stated) | -0.133% (inactive) | – |
| CCOC(=O)C(=O)C1C(=O)Nc2ccccc21 (configuration not stated) | -7.79% (inactive) | – |
| CC1(C(=O)NS(=O)(=O)c2cccc(F)c2)CCN1C(=O)Cc1cc(F)ccc1F (configuration not stated) | 0.531% (inactive) | – |
| CC1=CC(C)(C)N(C(=O)CSc2nnc(-c3ccccc3)o2)c2ccc(C)cc21 | -0.107% (inactive) | – |
| CC(c1ccco1)N(C(=O)c1ccc(S(=O)(=O)N2CCCCC2)cc1)c1ccccn1 (configuration not stated) | -0.1% (inactive) | – |
| CCN1CCCC1Cn1cnc2c([nH]c3cc(OC)ccc32)c1=O (configuration not stated) | -28.6% (inactive) | – |
| CC(C)c1nc(N2CCOCC2)c(C#N)c2c1COC(C)(C)C2 | – | 15.8 µM (active) |

| SMILES | activity change, negative = active | Potency |
| --- | --- | --- |
| COc1cccc(CNc2nc(NCc3cccs3)nc3ccsc23)c1 | -17.3% (inactive) | – |
| Cc1nc(-c2ccccc2)sc1-c1nc(-c2ccccc2)ncc1S(=O)(=O)c1ccccc1 | – | 31.6 µM (active) |
| OC(c1ccccc1)c1nc(-c2cnc3ccccc3c2)cs1 (configuration not stated) | -21.1% (inactive) | – |
| COC(=O)Cn1c(=NC(=O)c2cc(OC)c(OC)c(OC)c2)sc2cc(OC)ccc21 | – | 2.82 µM (active) |
| Cc1nc2sc(C)c(C)n2c(=O)c1S(=O)(=O)NCCc1ccc(Cl)cc1 | – | 3.98 µM (active) |
| C[C@@H]1CN([C@@H](C)CO)C(=O)CCCn2nncc2CO[C@H]1CN(C)C(=O)Nc1ccc(C(F)(F)F)cc1 | -2.86% (inactive) | – |
| CC(C)(C)c1ccc(C(=O)NCc2ccco2)cc1 | -0.141% (inactive) | – |
| O=C(COC(=O)C1(c2ccc(F)cc2)CCCC1)N1CCNC1=O | -1.05% (inactive) | – |
| O=C(COC(=O)c1ccccc1OCCOc1ccccc1)Nc1cccc(Br)c1 | 0.0233% (inactive) | – |
| CN(C)c1ccc(/C=N/NC(=O)c2ccc(Cn3cc(Br)cn3)o2)cc1 | -1.66% (inactive) | – |
| O=C(NCCCN1CCOCC1)c1cn(-c2ccccc2)nc1-c1ccc(F)cc1 | -21.8% (inactive) | – |
| COc1cccc2c1cc1c(=O)n(CC(=O)N3CCN(c4ccccc4)CC3)nc(C)n12 | – | 25.1 µM (active) |
| COc1cc2nc(Cl)nc(NC3CC3)c2cc1OC | -8.73% (inactive) | – |
| CC(C)C1Cc2[nH][nH]c(=O)c2C(c2ccc(Cl)cc2)O1 (configuration not stated) | -0.878% (inactive) | – |
| CCC(Oc1ccccc1)C(=O)NCc1cccnc1 (configuration not stated) | – | 35.5 µM (active) |
| Cn1c(=NC(=O)c2ccc3c(c2)OCCO3)sc2cc(S(C)(=O)=O)ccc21 | – | 12.6 µM (active) |
| CN(C(=O)CN1CCN(c2cc(-c3ccc(OCc4ccccc4)cc3)ncn2)CC1)c1ccccc1 | -2.81% (inactive) | – |
| O=C(Nc1cccc(OCC(=O)N2CCOCC2)c1)C1CCCCC1 | -2.02% (inactive) | – |
| COCCNC(=O)c1cc2c(Br)ccc(Br)c2nc1N | -6.95% (inactive) | – |
| O=C(c1cccs1)N1C[C@H](n2cc(C3CC3)nn2)[C@@H](O)C[C@@H]1c1ccccc1 | 0.507% (inactive) | – |
| CC1CCN(C(=O)COC(=O)c2cc(=O)[nH]c3ccccc23)CC1 | -5.9% (inactive) | – |
| COc1ccc(S(=O)(=O)N2CCCCC2c2cc(C(=O)NCc3ccc(F)cc3)no2)cc1 (configuration not stated) | 0.0963% (inactive) | – |
| Cc1nc2c(c(C)nn2-c2ccccc2)c(C)c1C | -0.788% (inactive) | – |
| CC(C)(C)c1ccc(OCC(=O)N2CCC(c3nc4ccccc4s3)CC2)cc1 | 0.0567% (inactive) | – |
| O=S(=O)(c1ccc(F)cc1)n1ccc(-c2cnc(-c3ccccc3)s2)n1 | – | 20 µM (active) |
| COc1ccc2oc(=O)c(C(=O)O)cc2c1 | – | 20 µM (active) |

| SMILES | activity change, negative = active | Potency |
| --- | --- | --- |
| Cc1nccn1-c1ccc(NC(=O)[C@H]2O[C@@H](n3ccc(=O)[nH]c3=O)[C@H](O)[C@@H]2O)cc1 | 2.72% (inactive) | – |
| COc1ccc(CCNC(=O)CSc2nnc3ccc(-c4ccncc4)nn23)cc1 | -2.01% (inactive) | – |
| COc1ccc(-c2cc3ccc(OCc4nn[nH]n4)cc3oc2=O)cc1 | 12.2% (inactive) | – |
| Cc1nn(-c2ccccc2)nc1C(=O)OCC(=O)N1CCCCC1C (configuration not stated) | – | 10 µM (active) |
| CCOC(=O)[C@]12CCC=C1N(CCC1=CCCCC1)C(=O)[C@H](CC(=O)NCc1ccc(C)o1)C2 | 0.969% (inactive) | – |
| COc1cccc(-c2cc3nc(NCc4ccccc4OC)n(C)c(=O)c3s2)c1 | 4.47% (inactive) | – |
| COc1cccc2[nH]c(C(=O)NCCc3ccccc3)cc12 | 4.06% (inactive) | – |
| Cc1ccc(O)c(/C=N/NC(=O)COc2ccc3c(C)cc(=O)oc3c2)c1 | 3.75% (inactive) | – |
| CC1(C(=O)NS(=O)(=O)c2cccc(F)c2)CCN1C(=O)c1cccc2ccccc12 (configuration not stated) | -1.17% (inactive) | – |
| O=C1NC(Cc2ccccc2)c2nc3ccc(Br)cc3c(=O)n2-c2cc3ccccc3cc21 (configuration not stated) | -10.4% (inactive) | – |
| COc1cc2c(=O)n(C)c3ccccc3c2cc1OC | -13.6% (inactive) | – |
| Cc1cccc(N(CC(=O)Nc2ccc(-c3nc4ccc(C)cc4s3)cc2)S(C)(=O)=O)c1 | – | 15.8 µM (active) |
| COc1cccc(NC(=O)CN(C)C(=O)c2cc(Cl)nc3ccccc23)c1 | -5.28% (inactive) | – |
| COc1ccc(-c2nc(SCC(=O)N3CCCCC3C)n[nH]2)cc1 (configuration not stated) | -1.11% (inactive) | – |
| CC(=O)Nc1cc(-c2ccc(N3CCN(C)CC3)cc2)cn2c(-c3ccc(F)cc3)cnc12 | -15% (inactive) | – |
| CCOC(=O)c1c(NC(=O)c2ccc(Br)o2)sc2c1CCCC2 | – | 31.6 µM (active) |
| Cc1ccc(C2C=C(c3ccc(Cl)cc3)Nc3nc(NC(=O)CCC(=O)O)nn32)cc1 (configuration not stated) | – | 6.31 µM (active) |
| O=C(NCC(F)(F)F)c1ccc(S(=O)(=O)NCCc2ccc3c(c2)OCCO3)cc1 | 1.64% (inactive) | – |
| Cc1nc2sccn2c(=O)c1S(=O)(=O)NCCc1ccccc1 | 4.27% (inactive) | – |
| CCOC(=O)c1c(-c2ccc(OC)cc2)oc2ccc(OCc3ccc(C(=O)OC)cc3)cc12 | 3.62% (inactive) | – |
| N#Cc1cccc(NC(=O)c2cc(C3CCCCN3C(=O)CCc3ccccc3)on2)c1 (configuration not stated) | 0.66% (inactive) | – |
| Cc1ccc(-c2nc3c(Cl)cc(C(F)(F)F)cn3c2Cc2cccc(Cl)c2)cc1 | -12.4% (inactive) | – |
| O=C(CSc1n[nH]c(-c2ccccc2)n1)N1CCCCC1 | 1.34% (inactive) | – |
| CC1(C)OC(=O)C2=C(C[C@@H](C3CC3)O[C@H]2CCc2cccc(Cl)c2)O1 | 2.17% (inactive) | – |
| CC(C)(C)CC(=O)Nc1nc(C(N)Cc2ccc(C(F)(F)F)cc2)cs1 (configuration not stated) | -1.68% (inactive) | – |
| O=c1[nH]c2ccccc2n1C1CCN(CCOc2ccccc2)CC1 | 1.5% (inactive) | – |

| SMILES | activity change, negative = active | Potency |
| --- | --- | --- |
| Fc1ccc(Nc2nc(SCc3ccccc3Cl)nc3ccccc23)cc1 | – | 31.6 µM (active) |
| CCOC(=O)[C@]12CCCC=C1N(CCC1=CCCCC1)C(=O)[C@H](CC(=O)N1CCN(C(=O)c3ccco3)CC1)C2 | -1.83% (inactive) | – |
| COc1ccc(CCCNC(=O)C2Cc3c(-c4cccc(C(N)=O)c4)ccnc3O2)cc1 (configuration not stated) | -4.14% (inactive) | – |
| CN(C(=N)N)c1ccc(/C=C2\C=Cc3ccccc32)cc1 | 0.827% (inactive) | – |
| CSc1ccc(CN2CCC2(C)C(=O)Nc2ccc(C)c(O)c2)cc1 (configuration not stated) | 0.771% (inactive) | – |
| Cc1ccc(-n2nc(CO)c(C(=O)NCCc3ccccc3)n2)cc1 | – | 10 µM (active) |
| Cc1ccc(-c2cc(C(F)(F)F)n3ncc(C(=O)N4CCCCC4c4cccnc4)c3n2)cc1 (configuration not stated) | -17.6% (inactive) | – |
| Fc1ccc2cnc(-c3ccccc3)cc2c1 | -20% (inactive) | – |
| O=C(C=CC(=O)Nc1ccc(F)cc1F)Nc1ccc(F)cc1F | 0.87% (inactive) | – |
| CCC(C)(C)NC(=O)/C=C/c1cc(OC)c(OC)c(S(=O)(=O)N2CCc3ccccc32)c1 | 1.65% (inactive) | – |
| O=C1NC[C@H](CCCCN2C[C@H](Cc3ccc(O)cc3)N(CC3CCCCC3)C(=O)C2=O)N(CCc2ccccc2)C1=O | 1.1% (inactive) | – |
| CC(C)Cc1ccc(-c2cc3nc(NCc4cccc(Cl)c4)ccn3n2)cc1 | 5.03% (inactive) | – |
| CCCc1ccc(C(O)c2ncc(-c3cccc(OC)c3)[nH]2)cc1 (configuration not stated) | -0.496% (inactive) | – |
| CCN(C(=O)Nc1cccc2ccccc12)c1ccccc1 | 4.17% (inactive) | – |
| CN(Cc1ccccc1)C(=O)[C@@H]1CCCN1C(=O)[C@@H]1CCCN1C(=O)c1c(F)cccc1F | 1.37% (inactive) | – |
| Cc1nn(-c2ccccn2)c2c1C(c1ccncc1)C1=C(CC(C)(C)CC1=O)N2 (configuration not stated) | – | 31.6 µM (active) |
| O=C1NCC(c2ccccc2)(c2ccccc2)C(=O)N1 | -1.81% (inactive) | – |
| C(=Nc1ccc(/C=C/c2ccnc3ccccc23)cc1)c1cc2c3c(c1)CCCN3CCC2 | -19.7% (inactive) | – |
| Cc1ccc(-c2cnc(C(O)c3cc(Cl)cc(Cl)c3)[nH]2)cc1 (configuration not stated) | 1.37% (inactive) | – |
| Cc1cc(NCc2ccco2)n2c(nc3ccccc32)c1C#N | – | 28.2 µM (active) |
| COc1ccc(Cn2c(C)c(C)c(C#N)c2NC(=O)Nc2ccc(F)cc2)cc1 | 1.75% (inactive) | – |
| CC(=O)C1=CCC(c2ccccc2)N(S(=O)(=O)c2ccc(C)cc2)C1 (configuration not stated) | -14% (inactive) | – |
| CCOC(=O)N(C)c1c(CC)nc2c(OCc3ccccc3C(=O)OC)cccn12 | -2.46% (inactive) | – |
| CC1(C(=O)NCC2CCOCC2)Cc2c(-c3cccc(C(N)=O)c3)ccnc2O1 (configuration not stated) | -12.4% (inactive) | – |
